Laboratory results from the supplement of paper PMC11732987, “Enantioselective OTUD7B fragment discovery through chemoproteomics screening and high-throughput optimisation” (Communications Chemistry, 2025).

Legend:
Assay in all cases: log2 ratio of Biotin-Ahx-Ub-VS probe labelling (fragment/DMSO); higher = less target engagement (more negative = stronger competition), active = hit call of the paper (q ≤ 0.05, log2 ratio ≤ -1)
Conditions in all cases: compound concentration: 200 uM; treatment time: 3 h
USP42 = molecular target: T1, USP42 (UniProt Q9H9J4)
T1 sequence (whole entry): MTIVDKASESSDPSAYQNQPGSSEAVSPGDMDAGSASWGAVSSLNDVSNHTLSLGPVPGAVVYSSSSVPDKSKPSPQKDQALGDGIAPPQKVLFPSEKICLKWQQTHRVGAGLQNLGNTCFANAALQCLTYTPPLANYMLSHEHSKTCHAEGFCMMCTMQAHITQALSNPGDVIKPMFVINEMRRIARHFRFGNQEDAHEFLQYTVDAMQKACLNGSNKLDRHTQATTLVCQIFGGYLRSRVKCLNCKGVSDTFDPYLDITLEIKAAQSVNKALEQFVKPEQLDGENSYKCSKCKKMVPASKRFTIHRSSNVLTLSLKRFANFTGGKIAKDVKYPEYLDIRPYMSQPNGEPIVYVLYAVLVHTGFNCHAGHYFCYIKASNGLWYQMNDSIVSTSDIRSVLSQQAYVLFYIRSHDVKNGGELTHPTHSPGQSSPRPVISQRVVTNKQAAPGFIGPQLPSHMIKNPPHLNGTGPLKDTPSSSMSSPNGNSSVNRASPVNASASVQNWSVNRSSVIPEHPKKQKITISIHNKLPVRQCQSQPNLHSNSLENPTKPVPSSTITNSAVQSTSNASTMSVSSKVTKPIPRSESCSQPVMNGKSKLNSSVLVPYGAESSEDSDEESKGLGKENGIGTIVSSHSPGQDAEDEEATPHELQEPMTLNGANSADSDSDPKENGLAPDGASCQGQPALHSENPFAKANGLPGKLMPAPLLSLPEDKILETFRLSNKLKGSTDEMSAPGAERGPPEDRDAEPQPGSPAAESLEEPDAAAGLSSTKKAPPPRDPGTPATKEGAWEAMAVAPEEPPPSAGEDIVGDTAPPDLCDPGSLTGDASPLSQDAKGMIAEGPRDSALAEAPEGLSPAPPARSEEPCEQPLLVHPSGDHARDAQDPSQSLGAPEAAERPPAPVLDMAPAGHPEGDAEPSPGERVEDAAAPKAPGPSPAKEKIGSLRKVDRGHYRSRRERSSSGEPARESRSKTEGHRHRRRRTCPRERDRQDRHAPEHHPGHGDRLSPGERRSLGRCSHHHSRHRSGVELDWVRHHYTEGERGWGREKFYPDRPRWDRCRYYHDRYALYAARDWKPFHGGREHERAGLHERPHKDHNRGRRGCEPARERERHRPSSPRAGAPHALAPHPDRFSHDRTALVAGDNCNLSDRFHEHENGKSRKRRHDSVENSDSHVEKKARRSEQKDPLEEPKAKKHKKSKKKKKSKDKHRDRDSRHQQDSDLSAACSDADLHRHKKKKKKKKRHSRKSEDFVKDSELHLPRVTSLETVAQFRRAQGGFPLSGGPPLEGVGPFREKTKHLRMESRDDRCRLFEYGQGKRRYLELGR
Procedure, shortened: (§1)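 HEK293T lysate (495 µg per sample, in Tris/CHAPS/IGEPAL buffer with protease inhibitors) was exposed in triplicate for 3 h to fragment at 200 µM or to vehicle, then to Biotin-Ahx-Ub-VS at 0.5 µM final for 1 h. Labelled DUBs were enriched on NeutrAvidin, digested with LysC and trypsin, and analysed by diaPASEF LC-MS/MS. Spectronaut label-free quantities were normalised to the global median, and values are average log2 ratios of fragment over vehicle from an unpaired t-test. Only proteins with ≥2 unique peptides were used.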

USP46 = USP46 (UniProt P62068)
Procedure, shortened: as §1

USP47 = molecular target: T2, USP47 (UniProt Q96K76)
T2 sequence (whole entry): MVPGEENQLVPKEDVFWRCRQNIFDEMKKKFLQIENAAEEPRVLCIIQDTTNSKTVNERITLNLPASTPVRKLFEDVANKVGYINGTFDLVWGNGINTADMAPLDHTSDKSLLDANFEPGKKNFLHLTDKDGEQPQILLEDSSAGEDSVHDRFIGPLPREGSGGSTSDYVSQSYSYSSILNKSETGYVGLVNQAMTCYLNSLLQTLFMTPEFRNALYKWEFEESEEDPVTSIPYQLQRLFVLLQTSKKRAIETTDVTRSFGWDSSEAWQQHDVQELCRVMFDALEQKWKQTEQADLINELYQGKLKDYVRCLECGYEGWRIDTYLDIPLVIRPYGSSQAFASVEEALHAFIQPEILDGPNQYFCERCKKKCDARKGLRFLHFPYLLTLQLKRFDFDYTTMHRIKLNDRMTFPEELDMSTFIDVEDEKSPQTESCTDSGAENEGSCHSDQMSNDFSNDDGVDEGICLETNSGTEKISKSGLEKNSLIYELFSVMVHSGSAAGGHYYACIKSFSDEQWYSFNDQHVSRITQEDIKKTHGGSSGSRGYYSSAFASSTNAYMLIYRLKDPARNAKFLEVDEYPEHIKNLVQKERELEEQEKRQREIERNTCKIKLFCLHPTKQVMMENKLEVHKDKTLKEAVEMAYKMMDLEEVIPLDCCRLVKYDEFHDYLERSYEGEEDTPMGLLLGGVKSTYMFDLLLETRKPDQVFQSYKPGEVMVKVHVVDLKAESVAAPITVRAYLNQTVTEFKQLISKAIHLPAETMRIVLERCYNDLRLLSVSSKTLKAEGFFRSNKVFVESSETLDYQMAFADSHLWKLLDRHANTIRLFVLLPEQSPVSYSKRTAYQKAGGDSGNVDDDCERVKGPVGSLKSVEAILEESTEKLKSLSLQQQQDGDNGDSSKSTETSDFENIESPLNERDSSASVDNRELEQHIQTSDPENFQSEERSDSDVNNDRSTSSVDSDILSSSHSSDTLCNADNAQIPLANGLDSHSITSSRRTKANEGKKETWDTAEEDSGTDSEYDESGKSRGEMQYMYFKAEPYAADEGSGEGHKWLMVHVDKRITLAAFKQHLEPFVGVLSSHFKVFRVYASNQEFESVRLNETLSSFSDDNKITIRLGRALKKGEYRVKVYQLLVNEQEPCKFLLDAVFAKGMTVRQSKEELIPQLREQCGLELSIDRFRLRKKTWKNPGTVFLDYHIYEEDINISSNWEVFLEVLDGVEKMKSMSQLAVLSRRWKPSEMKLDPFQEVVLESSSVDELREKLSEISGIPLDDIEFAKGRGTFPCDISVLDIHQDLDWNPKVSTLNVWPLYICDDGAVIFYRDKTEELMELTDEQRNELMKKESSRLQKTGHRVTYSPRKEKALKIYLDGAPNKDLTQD
Procedure, shortened: as §1

USP48 = molecular target: T3, USP48 (UniProt Q86UV5)
T3 sequence (whole entry): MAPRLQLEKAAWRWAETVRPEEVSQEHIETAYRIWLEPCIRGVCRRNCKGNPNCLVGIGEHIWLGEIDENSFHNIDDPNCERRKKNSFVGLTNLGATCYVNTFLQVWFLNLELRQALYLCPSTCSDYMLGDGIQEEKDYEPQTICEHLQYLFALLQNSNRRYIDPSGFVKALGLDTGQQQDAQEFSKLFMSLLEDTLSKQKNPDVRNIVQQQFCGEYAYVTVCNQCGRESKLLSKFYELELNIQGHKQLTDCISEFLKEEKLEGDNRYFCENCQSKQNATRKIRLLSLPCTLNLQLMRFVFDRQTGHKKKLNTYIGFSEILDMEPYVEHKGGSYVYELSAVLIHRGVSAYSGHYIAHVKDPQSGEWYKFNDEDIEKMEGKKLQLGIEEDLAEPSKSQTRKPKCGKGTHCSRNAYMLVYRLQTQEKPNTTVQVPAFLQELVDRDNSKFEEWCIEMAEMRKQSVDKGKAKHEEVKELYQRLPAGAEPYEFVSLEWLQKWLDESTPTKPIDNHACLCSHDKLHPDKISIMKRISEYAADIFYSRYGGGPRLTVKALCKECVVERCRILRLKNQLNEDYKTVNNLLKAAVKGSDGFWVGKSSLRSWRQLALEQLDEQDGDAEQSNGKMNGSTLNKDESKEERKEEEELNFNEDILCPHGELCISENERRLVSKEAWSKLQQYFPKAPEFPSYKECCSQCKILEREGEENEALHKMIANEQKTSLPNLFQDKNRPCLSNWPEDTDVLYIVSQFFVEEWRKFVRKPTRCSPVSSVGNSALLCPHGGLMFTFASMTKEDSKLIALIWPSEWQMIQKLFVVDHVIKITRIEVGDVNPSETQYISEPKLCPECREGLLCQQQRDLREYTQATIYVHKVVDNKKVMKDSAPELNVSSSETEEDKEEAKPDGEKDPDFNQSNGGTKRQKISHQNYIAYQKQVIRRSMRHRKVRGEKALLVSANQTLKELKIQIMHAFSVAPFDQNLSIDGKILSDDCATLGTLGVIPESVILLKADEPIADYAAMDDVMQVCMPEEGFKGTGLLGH
Procedure, shortened: as §1

USP5 = molecular target: T4, USP5 (UniProt P45974)
T4 sequence (whole entry): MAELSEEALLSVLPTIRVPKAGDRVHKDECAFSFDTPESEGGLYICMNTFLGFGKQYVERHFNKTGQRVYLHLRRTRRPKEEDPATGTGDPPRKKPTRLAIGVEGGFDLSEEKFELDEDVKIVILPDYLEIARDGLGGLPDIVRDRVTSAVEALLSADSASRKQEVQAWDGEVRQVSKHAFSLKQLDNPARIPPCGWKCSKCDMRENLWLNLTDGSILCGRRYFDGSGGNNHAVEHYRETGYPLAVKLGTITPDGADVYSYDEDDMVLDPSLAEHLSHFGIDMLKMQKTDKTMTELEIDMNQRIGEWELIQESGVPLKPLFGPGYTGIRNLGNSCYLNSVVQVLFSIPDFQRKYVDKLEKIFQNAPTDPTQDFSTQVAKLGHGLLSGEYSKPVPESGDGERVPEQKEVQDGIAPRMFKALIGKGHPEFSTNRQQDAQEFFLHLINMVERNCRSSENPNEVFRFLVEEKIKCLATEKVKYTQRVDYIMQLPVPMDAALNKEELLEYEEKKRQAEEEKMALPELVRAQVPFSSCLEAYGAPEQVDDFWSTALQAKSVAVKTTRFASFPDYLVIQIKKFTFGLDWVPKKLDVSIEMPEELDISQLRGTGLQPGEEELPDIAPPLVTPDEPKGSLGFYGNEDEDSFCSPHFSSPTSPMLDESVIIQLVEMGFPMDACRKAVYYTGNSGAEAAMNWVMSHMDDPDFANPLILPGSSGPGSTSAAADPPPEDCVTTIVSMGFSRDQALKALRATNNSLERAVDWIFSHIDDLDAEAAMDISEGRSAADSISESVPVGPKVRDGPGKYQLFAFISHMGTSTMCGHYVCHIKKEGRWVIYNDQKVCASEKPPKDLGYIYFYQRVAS
Procedure, shortened: as §1

USP54 = USP54 (UniProt Q70EL1)
Procedure, shortened: as §1

USP7 = USP7 (UniProt Q93009)
Procedure, shortened: as §1

USP8 = molecular target: T5, USP8 (UniProt P40818)
T5 sequence (whole entry): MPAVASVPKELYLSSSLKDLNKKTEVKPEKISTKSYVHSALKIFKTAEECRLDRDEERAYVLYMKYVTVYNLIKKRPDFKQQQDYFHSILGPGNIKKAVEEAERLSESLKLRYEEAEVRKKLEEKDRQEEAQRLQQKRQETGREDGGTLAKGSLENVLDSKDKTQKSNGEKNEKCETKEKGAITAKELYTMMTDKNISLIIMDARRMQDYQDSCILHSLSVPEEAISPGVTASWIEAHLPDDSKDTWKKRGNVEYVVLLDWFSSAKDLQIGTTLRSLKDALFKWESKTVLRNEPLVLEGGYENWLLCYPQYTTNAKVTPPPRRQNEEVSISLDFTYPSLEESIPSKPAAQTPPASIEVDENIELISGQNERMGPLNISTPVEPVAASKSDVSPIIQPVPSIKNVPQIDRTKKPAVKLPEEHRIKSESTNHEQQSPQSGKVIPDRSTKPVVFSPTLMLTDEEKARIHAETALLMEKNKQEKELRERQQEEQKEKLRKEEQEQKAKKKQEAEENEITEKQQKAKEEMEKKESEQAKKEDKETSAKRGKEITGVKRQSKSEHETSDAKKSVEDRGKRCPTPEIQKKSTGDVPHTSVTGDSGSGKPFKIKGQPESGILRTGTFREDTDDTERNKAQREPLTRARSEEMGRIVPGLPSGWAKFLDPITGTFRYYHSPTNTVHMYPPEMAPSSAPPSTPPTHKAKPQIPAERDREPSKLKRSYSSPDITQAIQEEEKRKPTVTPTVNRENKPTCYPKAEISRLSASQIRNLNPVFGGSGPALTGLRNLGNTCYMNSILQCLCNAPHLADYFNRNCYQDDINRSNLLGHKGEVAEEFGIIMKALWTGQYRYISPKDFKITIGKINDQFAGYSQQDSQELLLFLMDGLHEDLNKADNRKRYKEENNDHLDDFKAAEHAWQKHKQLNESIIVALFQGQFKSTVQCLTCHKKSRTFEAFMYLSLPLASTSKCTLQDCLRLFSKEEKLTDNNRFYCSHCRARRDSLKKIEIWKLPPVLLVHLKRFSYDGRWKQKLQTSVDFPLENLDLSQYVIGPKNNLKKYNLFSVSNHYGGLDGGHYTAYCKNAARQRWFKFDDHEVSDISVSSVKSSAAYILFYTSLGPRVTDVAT
Procedure, shortened: as §1

USP9X = USP9X (UniProt Q93008)
Procedure, shortened: as §1

UniProt O00487 = molecular target: UniProt O00487
Procedure, shortened: as §1

Measured: log2 ratio of Biotin-Ahx-Ub-VS probe labelling

Sequence of USP46 (P62068 whole entry): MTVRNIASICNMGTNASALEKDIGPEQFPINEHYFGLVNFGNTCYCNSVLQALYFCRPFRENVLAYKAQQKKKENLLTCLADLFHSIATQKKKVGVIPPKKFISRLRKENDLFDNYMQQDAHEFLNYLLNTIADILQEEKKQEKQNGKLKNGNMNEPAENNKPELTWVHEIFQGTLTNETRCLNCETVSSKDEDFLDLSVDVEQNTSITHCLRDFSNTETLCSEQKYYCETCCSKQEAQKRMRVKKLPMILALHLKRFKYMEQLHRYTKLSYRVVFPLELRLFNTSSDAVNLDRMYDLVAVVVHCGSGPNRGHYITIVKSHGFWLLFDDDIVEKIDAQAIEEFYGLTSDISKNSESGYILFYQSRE
Sequence of USP9X (Q93008 whole entry): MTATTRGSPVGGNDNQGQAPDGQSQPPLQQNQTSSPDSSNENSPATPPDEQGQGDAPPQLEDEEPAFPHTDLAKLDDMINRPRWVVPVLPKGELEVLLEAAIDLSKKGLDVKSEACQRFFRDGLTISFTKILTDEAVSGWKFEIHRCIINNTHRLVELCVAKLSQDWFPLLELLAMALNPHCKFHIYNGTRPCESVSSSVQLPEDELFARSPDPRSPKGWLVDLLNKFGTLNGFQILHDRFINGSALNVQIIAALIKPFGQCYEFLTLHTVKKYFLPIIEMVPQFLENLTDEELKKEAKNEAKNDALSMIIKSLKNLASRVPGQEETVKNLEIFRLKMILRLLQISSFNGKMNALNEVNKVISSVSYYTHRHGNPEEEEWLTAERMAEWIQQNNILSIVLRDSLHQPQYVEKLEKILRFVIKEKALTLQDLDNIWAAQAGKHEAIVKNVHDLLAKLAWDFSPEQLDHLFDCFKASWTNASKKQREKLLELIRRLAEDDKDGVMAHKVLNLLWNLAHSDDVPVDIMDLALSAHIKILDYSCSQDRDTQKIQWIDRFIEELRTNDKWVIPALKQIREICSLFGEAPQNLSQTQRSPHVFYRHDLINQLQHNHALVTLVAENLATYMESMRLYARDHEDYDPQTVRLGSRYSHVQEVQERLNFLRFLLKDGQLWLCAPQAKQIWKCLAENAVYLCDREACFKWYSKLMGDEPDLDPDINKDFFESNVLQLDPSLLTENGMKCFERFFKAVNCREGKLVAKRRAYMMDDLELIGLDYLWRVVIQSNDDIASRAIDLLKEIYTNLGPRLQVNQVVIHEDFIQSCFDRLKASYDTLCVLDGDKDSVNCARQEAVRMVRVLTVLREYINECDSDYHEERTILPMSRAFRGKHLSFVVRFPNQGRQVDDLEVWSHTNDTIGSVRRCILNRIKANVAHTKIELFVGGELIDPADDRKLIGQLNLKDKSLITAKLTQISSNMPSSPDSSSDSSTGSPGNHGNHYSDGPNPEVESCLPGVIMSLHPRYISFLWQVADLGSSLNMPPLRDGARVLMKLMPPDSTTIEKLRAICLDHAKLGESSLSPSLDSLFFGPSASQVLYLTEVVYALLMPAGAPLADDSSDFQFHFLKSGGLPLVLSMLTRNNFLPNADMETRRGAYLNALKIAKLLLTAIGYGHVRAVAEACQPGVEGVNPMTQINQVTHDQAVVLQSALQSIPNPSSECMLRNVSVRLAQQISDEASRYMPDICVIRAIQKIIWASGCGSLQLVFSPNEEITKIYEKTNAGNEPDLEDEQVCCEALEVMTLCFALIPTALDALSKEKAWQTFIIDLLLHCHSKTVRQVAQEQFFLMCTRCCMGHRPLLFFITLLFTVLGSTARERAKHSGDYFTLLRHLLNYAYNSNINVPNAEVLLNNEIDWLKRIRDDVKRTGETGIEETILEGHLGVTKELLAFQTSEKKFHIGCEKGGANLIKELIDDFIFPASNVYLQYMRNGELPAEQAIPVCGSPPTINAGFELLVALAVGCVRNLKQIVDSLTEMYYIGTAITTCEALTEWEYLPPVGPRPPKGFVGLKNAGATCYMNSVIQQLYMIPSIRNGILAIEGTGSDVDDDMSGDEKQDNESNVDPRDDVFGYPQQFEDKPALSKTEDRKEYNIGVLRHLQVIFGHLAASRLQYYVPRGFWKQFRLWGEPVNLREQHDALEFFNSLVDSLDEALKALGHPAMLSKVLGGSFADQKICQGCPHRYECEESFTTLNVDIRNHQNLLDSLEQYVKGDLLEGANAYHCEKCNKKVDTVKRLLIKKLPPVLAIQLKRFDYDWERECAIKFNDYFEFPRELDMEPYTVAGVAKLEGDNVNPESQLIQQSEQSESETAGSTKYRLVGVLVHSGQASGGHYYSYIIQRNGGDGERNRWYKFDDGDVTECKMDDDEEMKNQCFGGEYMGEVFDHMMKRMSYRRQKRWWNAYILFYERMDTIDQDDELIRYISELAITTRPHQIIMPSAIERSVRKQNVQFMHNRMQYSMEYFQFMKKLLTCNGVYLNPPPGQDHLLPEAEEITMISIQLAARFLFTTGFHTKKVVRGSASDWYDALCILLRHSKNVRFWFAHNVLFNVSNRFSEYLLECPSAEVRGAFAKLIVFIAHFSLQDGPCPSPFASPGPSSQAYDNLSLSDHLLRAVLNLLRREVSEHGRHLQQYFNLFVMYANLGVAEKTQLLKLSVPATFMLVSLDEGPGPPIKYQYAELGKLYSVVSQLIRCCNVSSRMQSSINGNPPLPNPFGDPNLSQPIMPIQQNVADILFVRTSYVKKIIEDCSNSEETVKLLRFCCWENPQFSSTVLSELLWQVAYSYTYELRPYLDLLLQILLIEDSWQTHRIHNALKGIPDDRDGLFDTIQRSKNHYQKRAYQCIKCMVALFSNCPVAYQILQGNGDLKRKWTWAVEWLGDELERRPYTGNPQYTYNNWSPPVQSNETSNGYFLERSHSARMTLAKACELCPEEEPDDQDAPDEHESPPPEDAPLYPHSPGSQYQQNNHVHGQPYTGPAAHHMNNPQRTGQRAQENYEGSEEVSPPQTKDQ
Sequence of UniProt O00487 (O00487 whole entry): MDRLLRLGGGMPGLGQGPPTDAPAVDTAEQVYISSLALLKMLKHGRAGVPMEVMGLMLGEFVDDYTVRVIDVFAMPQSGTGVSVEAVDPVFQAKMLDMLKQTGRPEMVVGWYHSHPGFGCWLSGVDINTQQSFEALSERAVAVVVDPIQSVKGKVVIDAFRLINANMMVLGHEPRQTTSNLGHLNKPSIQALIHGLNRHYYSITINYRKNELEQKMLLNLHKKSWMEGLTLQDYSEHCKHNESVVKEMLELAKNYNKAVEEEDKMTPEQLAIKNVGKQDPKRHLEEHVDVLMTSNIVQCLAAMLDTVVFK
Sequence of USP7 (Q93009 whole entry, looked up): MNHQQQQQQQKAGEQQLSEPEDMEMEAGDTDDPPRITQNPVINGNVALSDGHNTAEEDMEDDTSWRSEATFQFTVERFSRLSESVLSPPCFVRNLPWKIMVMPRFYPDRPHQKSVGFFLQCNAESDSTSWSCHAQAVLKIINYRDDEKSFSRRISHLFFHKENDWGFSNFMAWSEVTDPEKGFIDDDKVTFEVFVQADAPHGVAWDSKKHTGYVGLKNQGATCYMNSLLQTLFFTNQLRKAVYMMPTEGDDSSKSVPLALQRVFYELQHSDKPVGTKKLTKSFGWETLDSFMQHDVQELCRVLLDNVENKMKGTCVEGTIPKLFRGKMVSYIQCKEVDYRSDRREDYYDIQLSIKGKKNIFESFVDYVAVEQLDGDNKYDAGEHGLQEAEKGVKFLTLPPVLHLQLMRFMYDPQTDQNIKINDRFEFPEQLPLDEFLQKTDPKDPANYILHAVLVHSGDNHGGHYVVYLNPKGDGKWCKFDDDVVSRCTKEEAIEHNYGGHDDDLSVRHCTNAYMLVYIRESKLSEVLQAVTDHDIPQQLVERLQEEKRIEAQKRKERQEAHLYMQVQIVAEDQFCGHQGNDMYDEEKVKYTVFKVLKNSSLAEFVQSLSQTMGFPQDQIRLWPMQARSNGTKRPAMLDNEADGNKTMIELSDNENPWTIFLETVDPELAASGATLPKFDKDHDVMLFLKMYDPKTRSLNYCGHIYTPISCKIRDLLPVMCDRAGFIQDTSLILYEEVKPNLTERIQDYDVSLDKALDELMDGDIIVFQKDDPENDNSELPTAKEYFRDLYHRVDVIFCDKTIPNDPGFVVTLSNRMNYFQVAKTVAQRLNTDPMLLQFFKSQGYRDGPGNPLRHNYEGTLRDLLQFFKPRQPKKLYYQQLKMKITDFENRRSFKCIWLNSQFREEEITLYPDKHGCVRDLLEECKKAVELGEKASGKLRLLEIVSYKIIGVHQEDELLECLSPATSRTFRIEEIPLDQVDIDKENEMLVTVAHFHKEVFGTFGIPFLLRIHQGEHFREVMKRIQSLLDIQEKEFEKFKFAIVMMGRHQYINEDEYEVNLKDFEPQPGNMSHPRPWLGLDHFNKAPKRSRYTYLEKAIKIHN

O=C(CCl)Nc1ccc(F)cc1Cl
inactive: USP42 0.367 | USP46 -0.157 | USP48 -0.144 | USP5 -0.28 | USP54 0.679 | USP7 -0.395 | USP8 -0.165 | USP9X -0.538 | UniProt O00487 -0.0503
active: USP47 -1.41

Cc1nc(-c2cccc(NC(=O)CCl)c2)cs1
inactive: USP42 0.339 | USP46 -0.382 | USP47 -0.123 | USP48 -0.43 | USP5 -0.284 | USP54 0.0451 | USP7 -0.163 | USP8 -0.282 | USP9X -0.362 | UniProt O00487 -0.0542

Cc1ccc(-c2nnc(C)[nH]2)c(NC(=O)CCl)c1
inactive: USP42 0.00752 | USP46 0.277 | USP47 -0.177 | USP48 -0.239 | USP5 0.0867 | USP54 -0.227 | USP7 -0.138 | USP8 0.112 | USP9X -0.0335 | UniProt O00487 -0.138

Cc1c(NC(=O)CCl)c(=O)n(-c2ccccc2)n1C
inactive: USP42 0.238 | USP46 0.0574 | USP47 -0.882 | USP48 -0.0273 | USP5 -0.287 | USP54 0.0174 | USP7 -0.431 | USP8 0.0124 | USP9X 0.00112 | UniProt O00487 -0.111
